Assay outcomes from PubChem.
A selection: hits, their analogues and other compounds. The true share with any hit is near 12%.
G9a block = G9a (human) methyltransferase inhibition; Potency, µM (doses to about 102 µM), for the others: at the top dose activity, negative = inhibition, actives largely listed as inhibitors; 8.8% of 350,000 active; G9a H3K9 monomethylation, AlphaScreen, 2 h; Q96KQ7; AID 504332; further: potency means the concentration at half of the fitted maximal effect; on the % scale 0 is the no-effect control and ±100 the full control effect; nearly all actives have a fitted effect of over 75% in size
Target sequence (Q96KQ7 913-1193 limits assumed): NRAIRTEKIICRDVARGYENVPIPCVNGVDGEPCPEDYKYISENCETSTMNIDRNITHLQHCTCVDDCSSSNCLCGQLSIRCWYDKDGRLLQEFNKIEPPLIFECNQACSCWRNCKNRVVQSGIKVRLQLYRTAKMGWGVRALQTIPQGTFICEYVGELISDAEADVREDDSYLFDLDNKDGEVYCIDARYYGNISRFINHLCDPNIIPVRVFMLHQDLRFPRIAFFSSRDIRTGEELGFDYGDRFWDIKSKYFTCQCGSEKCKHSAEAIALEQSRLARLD
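Readings reflect AlphaScreen signal from monomethyl-H3K9 antibody detection. HMT at 20 nM; substrate b-H3K9 500 nM; cofactor SAM 20 uM; 2 h RT reaction; compounds tested as titrations in qHTS with 15 min preincubation.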
PLK1 PBD block = PLK1 (human) polo-box domain binding inhibition. P53350. Plk1 PBD binding of FITC phosphopeptide, fluorescence polarization. Potency, µM, for inactives: max response, negative = inhibition, most hits filed as inhibitors. 2.8% of 360,000 active; further: potency means the concentration at half of the fitted maximal effect; series mostly up to about 57 µM; on the % scale 0 is the no-effect control and ±100 the full control effect; nearly all actives have a fitted effect of over 65% in size
PI5P4Ka inh = blocks human PI5P4K alpha kinase activity. P48426. PI5P4Kalpha enzyme, ADP-Glo luminescence, 60 min; hits give low values. max response, %. 1.2% of 330,000 active; active means max response of -50% or lower; inconclusive means between -30% and -50%; inactive means -30% or higher; further: value at the top dose of about 77 µM; on the % scale 0 is the no-effect control and ±100 the full control effect
Target sequence (P48426 whole entry, looked up): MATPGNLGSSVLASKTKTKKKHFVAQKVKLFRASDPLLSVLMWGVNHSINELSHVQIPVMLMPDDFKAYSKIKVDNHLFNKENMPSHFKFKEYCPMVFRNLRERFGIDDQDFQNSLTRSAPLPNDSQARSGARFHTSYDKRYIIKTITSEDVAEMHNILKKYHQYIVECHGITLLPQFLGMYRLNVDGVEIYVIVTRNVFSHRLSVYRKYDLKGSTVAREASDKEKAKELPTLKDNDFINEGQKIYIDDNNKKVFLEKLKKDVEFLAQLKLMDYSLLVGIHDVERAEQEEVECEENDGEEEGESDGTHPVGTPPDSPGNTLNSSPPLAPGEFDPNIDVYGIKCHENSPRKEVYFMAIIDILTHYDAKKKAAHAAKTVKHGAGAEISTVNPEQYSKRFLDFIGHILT
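Compounds were pin-transferred onto PI5P4Kalpha and substrate in HEPES pH 7.4 buffer with EGTA, CHAPS and 5% DMSO. ATP (5 microM final) started the reaction, which ran 60 minutes at room temperature before ADP-Glo detection.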
HP1b chromo inh = inhibitors of HP1-beta chromodomain binding to methylated histone tails. Potency, µM (top dose mostly 114 µM), for inactives: top-dose activity change, negative = inhibition, usual class: inhibitors. AID 540317. 0.56% of 390,000 active. AlphaScreen HP1-beta / biotin-H3K9me3 peptide binding. P83916; further: potency means the concentration at half of the fitted maximal effect; nearly all actives have a fitted effect of over 70% in size
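AlphaScreen: HP1-beta (50 nM) preformed 30 min with biotin-H3(1-18)K9me3 peptide (50 nM) in PBS pH 7.4, 0.01% Tween-20. Compound added for 30 min at RT, then streptavidin donor/nickel chelate acceptor beads (10 ug/mL) for 30 min.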
JMJD2A Tudor = JMJD2A Tudor domain (human) inhibition. O75164. AlphaScreen JMJD2A-Tudor / H3K4me3 peptide binding. Potency, µM (highest dose often 114 µM), inactives show at the highest dose activity change, negative = inhibition, usual class: inhibitors. 4.4% of 390,000 active. AID 504339; further: potency means the concentration at half of the fitted maximal effect; on the % scale 0 is the no-effect control and ±100 the full control effect; nearly all actives have a fitted effect of over 50% in size
BAZ2B block = BAZ2B (human) inhibition; AID 504333; Potency, µM (doses to about 114 µM), without a hit: at the highest dose activity change, negative = inhibition, usual class: inhibitors; AlphaScreen BAZ2B-H3K14Ac peptide displacement; 4.4% of 360,000 active; further: potency means the concentration at half of the fitted maximal effect; on the % scale 0 is the no-effect control and ±100 the full control effect; nearly all actives have a fitted effect of over 60% in size
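BAZ2B (50 nM) with biotin-H3(5-23)K14Ac peptide (50 nM) in PBS pH 7.4, 0.01% Tween-20, preformed 30 min, then compound 30 min at room temperature; top concentration 110uM. AlphaScreen streptavidin donor/nickel chelate acceptor beads (10 ug/mL final), 20 min dark, signal read.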
Active calls of the source: *; ? = inconclusive; / = no result shown; [ ] = remark or other dose. Unless noted, the call rests on the fitted dose curve; in most records, active means well fitted curve in the direction sought with a large enough effect; inconclusive means small, poorly fitted or top-dose-only effect, or another doubt; inactive means no such curve, though single readings can be large; an effect the other way counts as inactive or inconclusive.

SMILES	G9a block	PLK1 PBD block	PI5P4Ka inh	HP1b chromo inh	JMJD2A Tudor	BAZ2B block
CCC1(CC)C(=O)NC(=O)NC1=S	/	2%	-3	8%	50µM*	/
O=C(NCc1ccco1)c1ccc(-c2ccc(Cl)cc2)o1	50µM*	-12%	7	-13%	-35%	?
CC(C)n1cc(/C=N/Nc2ccc(C(=O)O)cc2)c2ccccc21	45µM*	?	8	1%	-31%	-35%
Clc1cc(Cl)cc(Nc2ccccc2CN(C/C=C/c2ccc3c(c2)OCO3)Cc2ccccc2)c1	/	-4%	0	/	/	/
CCOc1ccc(NC(=S)Nc2cccc3cnccc23)cc1	?	?	-12	-11%	-13%	-14%
COc1ccc2nc(C(c3ccc(C)cc3)n3c(-c4ccccc4Br)nc4ccccc43)[nH]c2c1 (stereo not drawn)	/	-6%	-8	/	/	/
COc1ccccc1CN1C(=O)[C@H]2Cc3c([nH]c4ccccc34)C(C)(C)N2C1=O	/	/	/	40%	-22%	/
Cc1cc(C(=O)NNC(=O)/C=C/c2ccco2)c(C)o1	22µM*	24µM*	?	?	45µM*	?
Cc1ccc(OCCCCN2CCC(C)CC2)cc1	-32%	2%	-9	?	3.2µM*	50µM*
CC(=O)C1=C(NC(=O)c2ccccc2F)C[C@@H]2[C@H]1C2(C)C	56µM*	-2%	13	35%	-13%	-10%
O=[N+]([O-])c1cccc(-c2n[nH]c(=S)n2Cc2ccccc2)c1	1.8µM*	3%	5	12%	79µM*	-12%
COc1ccc2c(c1)Cc1sc(NC(=O)c3ccccc3C)nc1-2	?	/	/	2%	?	-9%
Cc1cc(C(=O)COC(=O)c2ccc([N+](=O)[O-])o2)c(C)n1CC1CCCO1 (stereo not drawn)	45µM*	-7%	-6	10%	-27%	?
CCC1CN(C(=O)Nc2cc(Cl)ccc2C(=O)OC)c2ccccc2S1 (stereo not drawn)	-16%[59 µM]	/	/	59%	-10%	-5%
Cc1cc(C)c(/C([O-])=C(/C(=S)Nc2ccc(SC(F)F)cc2)[n+]2ccccc2)cc1C	35µM*	-29%	5	-22%	?	22µM*
COc1ccc2[nH]c3c(N4CCc5ccccc5C4)ncnc3c2c1	45µM*	6%	-15	-18%	?	?
COc1ccc(CCNC(=S)N2CCN(S(=O)(=O)c3ccc(C)cc3)CC2)cc1	50µM*	-25%	-4	6%	3%	10%
CCO[C@H]1O[C@@H]([C@H](COCc2ccccc2)OCc2ccccc2)[C@@H](OCc2ccccc2)[C@H]1O	29%[21.5 µM]	/	/	/	/	/
COc1cccc(-n2ccnc2SCC(=O)Nc2ccccc2F)c1	-46%	-8%	1	?	?	25µM*
COc1ccc(NC(=O)c2ccc3c(c2)NC(=O)CS3)cc1	?	10%	-1	12%	56µM*	9%
CCOc1ccc(NC(=O)c2cn3c4c(ccc(Cl)c4c2=O)OC(C)C3)cc1 (stereo not drawn)	-9%[59 µM]	/	/	-7%	-15%	0%
Cc1ccc(CNc2oc(-c3cccs3)nc2C#N)cc1	50µM*	3%	/	?	-35%	?
COC(=O)CC1Oc2ccc(C)cc2NC1=O (stereo not drawn)	4%	-3%	-5	38%	-13%	10%
COc1ccc(OC)c(-c2cc(C3CCN(c4cc(Cl)nc(N)n4)CC3)[nH]n2)c1	?	-17%	17	-19%	?	?
Cc1oc(-c2cccc(Cl)c2)nc1CN1CCCC(C(=O)NC(C)c2ccc3c(c2)OCCO3)C1 (stereo not drawn)	50µM*	-8%	0	21%	?	?
SMILES	G9a block	PLK1 PBD block	PI5P4Ka inh	HP1b chromo inh	JMJD2A Tudor	BAZ2B block
CCOC(=O)C1=C(C)N(c2ccccc2)C(=O)C1CC(=O)O (stereo not drawn)	18µM*	-7%	1	49%	5%	4%
COc1ccc(Cn2c(SCc3ccccc3C)nc3cc(OC)c(OC)cc3c2=N)cc1	40µM*	/	/	/	/	?
CCc1cccc(C)c1NC(=O)CSc1nc2ccc(N3C(=O)c4ccccc4C3=O)cc2s1	/	-5%	-8	40%	-6%	3%
CCCOc1ccc(-c2c(=O)n(O)c3ccccc3[n+]2[O-])cc1	9%[0.501 µM]	-21%	0	-18%	56µM*	?
CCCC(c1nnnn1Cc1ccco1)N1CCN(c2cc(Cl)ccc2C)CC1 (stereo not drawn)	-13%	2%	0	30%	-32%	-31%
Cc1ccc(C(C)C)c(OCCN2CCc3ccccc3C2)c1	8%[0.501 µM]	-8%	12	49%	2%	16%
Cc1noc(C)c1-c1nccc(NCc2ccccc2)n1	-49%[0.501 µM]	/	/	/	/	/
O=C(Cn1ncn2c(cc3ccccc32)c1=O)NCc1ccco1	?	-11%	/	7%	?	50µM*
Cc1[nH]c2ccccc2c1SCc1ccccc1	2%	-2%	23	47%	-10%	9%
COc1ccccc1N1CCN(C(=O)c2c(-c3c(F)cccc3Cl)noc2C)CC1	/	1%	2	29%	-14%	-17%
O=C(CSc1nc2ccccc2[nH]1)N1CCN(S(=O)(=O)c2ccc(Cl)cc2)CC1	35µM*	-25%	-5	42%	-10%	1%
Clc1cccc(-c2ccc(CNCc3ccccn3)o2)c1	20µM*	-2%	18	-16%	56µM*	22µM*
Cc1oc2ncn(CC(C)C)c(=O)c2c1C(=O)NCCc1ccc(Cl)cc1	5%[59 µM]	/	/	47%	-1%	9%[57.1 µM]
COC(=O)c1ccccc1C(=O)c1ccc(OCCN2CCCCC2)cc1	-43%[12.7 µM]	/	/	/	/	/
COCC(C)N=C1NN=C(c2cccs2)C(CC(=O)O)S1 (stereo not drawn)	50µM*	?	-5	11%	-7%	-31%
COc1ccc(C(=O)OC(C)C(=O)NC2CCCCC2C)cc1S(=O)(=O)N1CCOCC1 (stereo not drawn)	79µM*	-3%	-6	29%	0%	-7%
